# From PubChem BioAssay
# Activity calls are given as the source filed them.
# Legend:
# [1] = E. coli DRC41 culture turbidity changes, primary screen, E. coli filamentation inducer project, strain DRC41, OD650, 48 h (AID 1152);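 further: E. coli MC1000 strain DRC41 lacking acrAB efflux pump and sulA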; details: E. coli DRC41 (acrAB sulA), higher = more signal, called active from +8 up or from −8 down
# [2] = small-molecule binders of probe aLefty1, primary screen, biochemical, small-molecule microarray, 635/667 nm fluorescence (AID 1153); details: higher = more signal;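 further: score merges spot fluorescence with signal-to-noise ratio from the scanned slide images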
# [3] = PSAC antagonists in infected red cells, primary screen, cell-based, P. falciparum Indochina, OD700, 1 h (AID 1154); details: P. falciparum Indochina infected RBC osmotic lysis, higher = more signal, called active from +8 up or from −8 down
# [4] = PSAC antagonists in infected red cells, primary screen, cell-based, P. falciparum Indochina, OD700, 2 h (AID 1155);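 further: lysis reports solute entry through the parasite surface anion channel PSAC; channel blockers reduce lysis of infected cells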; details: P. falciparum Indochina infected erythrocytes, osmotic lysis OD700; higher = more signal, called active from +8 up or from −8 down
# [5] = osmotic lysis modulators in infected erythrocytes, primary screen, PSAC antagonist project, cell-based, P. falciparum Indochina, OD700, 3 h (AID 1156); details: higher = more signal, called active from +8 up or from −8 down
# [6] = PSAC antagonists in infected red cells, primary screen, cell-based, P. falciparum Indochina, OD700, 18 h (AID 1157); details: P. falciparum Indochina infected erythrocytes, osmotic lysis OD700, 18 h; higher = more signal, called active from +8 up or from −8 down
# [7] = modulators of S6 phosphorylation in cells, primary screen, cell-based, A549, cytoblot, luminescence, serum-stimulated (AID 1158); details: A549 phospho-S6 cytoblot, 5 h, higher = more signal;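 further: serum-stimulated A549 lung adenocarcinoma cells; signal is phosphorylated S6 detected by cytoblot immunostaining with HRP secondary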
# [8] = molecular target: NADPH oxidase 2 (Homo sapiens) (UniProt P04839); test: NOX2-dependent H2O2 signal modulators, primary screen, NOX inhibitor project, cell-based, HEK293-NOX2, PMA-stimulated, Amplex Red fluorescence (AID 1159); details: 45 min, higher = more signal, called active from +8 up or from −8 down; further: test concentration not given here
# NADPH oxidase 2 (Homo sapiens), sequence (P04839 whole entry, looked up): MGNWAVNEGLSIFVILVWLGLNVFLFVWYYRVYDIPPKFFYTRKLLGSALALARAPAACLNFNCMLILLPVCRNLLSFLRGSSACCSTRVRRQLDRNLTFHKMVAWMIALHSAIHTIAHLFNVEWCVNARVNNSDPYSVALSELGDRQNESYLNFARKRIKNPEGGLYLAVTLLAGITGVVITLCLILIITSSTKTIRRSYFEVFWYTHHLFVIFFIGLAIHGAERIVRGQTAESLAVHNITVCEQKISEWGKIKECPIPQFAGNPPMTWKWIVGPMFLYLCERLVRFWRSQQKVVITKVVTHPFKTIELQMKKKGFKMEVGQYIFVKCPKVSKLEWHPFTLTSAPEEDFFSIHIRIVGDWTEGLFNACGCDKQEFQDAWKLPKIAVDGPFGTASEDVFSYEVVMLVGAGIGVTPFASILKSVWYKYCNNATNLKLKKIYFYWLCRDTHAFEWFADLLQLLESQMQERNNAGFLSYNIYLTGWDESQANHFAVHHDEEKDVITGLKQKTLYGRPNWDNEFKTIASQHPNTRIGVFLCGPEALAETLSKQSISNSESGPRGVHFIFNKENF
# [9] = molecular target: NADPH oxidase 4 (Homo sapiens) (UniProt Q9NPH5); test: NOX4-dependent H2O2 signal modulators, primary screen, NOX inhibitor project, cell-based, HEK293-NOX4, tetracycline-induced, Amplex Red fluorescence (AID 1160); details: 45 min, higher = more signal, called active from +8 up or from −8 down
# NADPH oxidase 4 (Homo sapiens), sequence (Q9NPH5 whole entry, looked up): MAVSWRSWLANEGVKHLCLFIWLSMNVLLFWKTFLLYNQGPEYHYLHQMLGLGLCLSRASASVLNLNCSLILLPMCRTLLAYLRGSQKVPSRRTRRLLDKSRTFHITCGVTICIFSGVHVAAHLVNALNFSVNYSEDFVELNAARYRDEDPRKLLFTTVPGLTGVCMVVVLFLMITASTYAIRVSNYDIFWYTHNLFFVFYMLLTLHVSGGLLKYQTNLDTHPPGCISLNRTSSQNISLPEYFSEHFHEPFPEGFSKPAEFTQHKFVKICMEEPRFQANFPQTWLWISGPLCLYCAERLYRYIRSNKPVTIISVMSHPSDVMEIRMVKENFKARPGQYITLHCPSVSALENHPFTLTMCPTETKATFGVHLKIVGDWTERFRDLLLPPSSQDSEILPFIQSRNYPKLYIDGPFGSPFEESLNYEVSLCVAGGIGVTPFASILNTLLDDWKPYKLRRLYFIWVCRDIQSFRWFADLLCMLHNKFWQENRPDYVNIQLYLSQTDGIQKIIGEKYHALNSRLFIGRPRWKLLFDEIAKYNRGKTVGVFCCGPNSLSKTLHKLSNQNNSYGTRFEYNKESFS
# [10] = molecular target: NADPH oxidase 5 (Homo sapiens) (UniProt Q96PH1); test: NOX5-dependent H2O2 signal modulators, primary screen, NOX inhibitor project, cell-based, HEK293-NOX5, Amplex Red fluorescence (AID 1161); details: HEK293-NOX5, ionomycin, 45 min, higher = more signal
# NADPH oxidase 5 (Homo sapiens), sequence (Q96PH1 whole entry, looked up): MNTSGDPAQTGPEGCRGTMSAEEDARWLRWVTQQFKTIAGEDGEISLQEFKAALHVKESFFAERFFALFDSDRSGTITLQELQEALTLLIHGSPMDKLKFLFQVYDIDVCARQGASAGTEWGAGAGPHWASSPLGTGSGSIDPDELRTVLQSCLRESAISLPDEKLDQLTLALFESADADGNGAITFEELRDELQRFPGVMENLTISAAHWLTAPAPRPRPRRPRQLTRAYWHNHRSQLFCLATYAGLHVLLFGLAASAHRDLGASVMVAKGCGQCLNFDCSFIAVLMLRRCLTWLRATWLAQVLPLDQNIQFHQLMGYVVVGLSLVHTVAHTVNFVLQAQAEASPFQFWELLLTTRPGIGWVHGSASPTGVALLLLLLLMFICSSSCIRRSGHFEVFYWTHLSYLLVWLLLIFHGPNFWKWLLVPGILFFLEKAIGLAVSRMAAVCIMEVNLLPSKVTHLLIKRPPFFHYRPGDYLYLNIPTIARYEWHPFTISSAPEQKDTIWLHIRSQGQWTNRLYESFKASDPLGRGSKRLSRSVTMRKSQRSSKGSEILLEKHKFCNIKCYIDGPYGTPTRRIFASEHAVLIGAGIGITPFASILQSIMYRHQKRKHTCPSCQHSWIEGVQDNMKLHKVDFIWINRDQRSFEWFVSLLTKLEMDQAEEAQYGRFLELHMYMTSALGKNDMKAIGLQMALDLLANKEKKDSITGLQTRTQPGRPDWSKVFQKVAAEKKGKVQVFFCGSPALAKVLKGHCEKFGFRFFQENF
# [11] = A549 cell viability effects, profiling panel, calcein-AM fluorescence, 48 h, basal (AID 1162); details: higher = more signal; further: test concentration not given here
# [12] = adipocyte viability effects, profiling panel, cell-based, 3T3-L1 adipocytes, calcein-AM fluorescence, 48 h, basal (AID 1163); details: 3T3-L1 adipocytes viability, higher = more signal; further: test concentration not given here
# [13] = HepG2 cell viability effects, profiling panel, calcein-AM fluorescence, 48 h, basal (AID 1164); details: higher = more signal; further: test concentration not given here
# [14] = MM1S cell viability effects, profiling panel, calcein-AM fluorescence, 48 h, basal (AID 1165); details: higher = more signal;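 further: viability of MM1S multiple myeloma cells under basal unstimulated conditions; test concentration not given here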
# [15] = basal RPMI8226 viability, no added stimulus, profiling panel, cell-based, calcein-AM fluorescence, 48 h, PK04 Diversity Set (AID 1166); details: RPMI8226 myeloma viability, higher = more signal;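 further: cells grown under basal conditions without added stimulus; test concentration not given here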
# [16] = basal HepG2 mitochondrial membrane potential changes, profiling panel, cell-based, JC-1 fluorescence, 24 h, 100 nL compound (AID 1167); details: higher = more signal; further: test concentration not given here
# [17] = basal 3T3-L1 adipocyte mitochondrial potential changes, profiling panel, cell-based, JC-1 fluorescence, 3T3-L1 adipocytes, 24 h, 100 nL compound (AID 1168); details: JC-1 mitochondrial fluorescence, higher = more signal, called active from +8 up or from −8 down; further: test concentration not given here
# [18] = basal RPMI8226 mitochondrial membrane potential changes, profiling panel, cell-based, JC-1 fluorescence, 24 h, 100 nL compound (AID 1169); details: RPMI8226 myeloma, JC-1 mitochondrial potential fluorescence, higher = more signal; further: test concentration not given here
# [19] = basal MM1S mitochondrial membrane potential changes, profiling panel, cell-based, JC-1 fluorescence, 24 h, 100 nL compound (AID 1170); details: higher = more signal; further: test concentration not given here
# [20] = A549 lung cancer cell viability effects, profiling panel, resazurin fluorescence, 24 h, PK04 Diversity Set (AID 1171); details: higher = more signal, called active from +8 up or from −8 down; further: test concentration not given here
SMILES,z-score [1],composite z-score [2],z-score [3],z-score [4],z-score [5],z-score [6],z-score [7],z-score [8],z-score [9],z-score [10],z-score [11],z-score [12],z-score [13],z-score [14],z-score [15],z-score [16],z-score [17],z-score [18],z-score [19],z-score [20]
CCCCCN1CC=CC23O[C@@H]4/C=C\CCCOC(=O)C4[C@H]2C(=O)N(C(C)CO)[C@@H]3C1=O (stereo not given in full),1.2 (inactive),-0.0984,1.47 (inactive),0.175 (inactive),2.32 (inactive),0.503 (inactive),0.566,0.825 (inactive),0.19 (inactive),1.03,0.327,-0.0628,-0.0728,1.16,0.15,0.37,0.0667 (inactive),1.08,-1.13,0.423 (inactive)
CS(=O)(=O)CCOC(=O)C1=CC(c2ccc(CO)cc2)=CC(C2CC2)N(Cc2sc3ccccc3c2Cl)C=C1C(=O)OCCS(C)(=O)=O (stereo not given),-3.12 (inactive),0.141,13.8 (active),3.35 (inactive),0.239 (inactive),1.39 (inactive),0.044,0.932 (inactive),0.186 (inactive),-0.935,-0.852,-0.716,0.0312,-3.29,-2.92,0.424,0.662 (inactive),-0.943,-1.87,-1.05 (inactive)
COCCOC(=O)N1C(=O)[C@@]2(c3cc(C#CC4(O)CCCCCC4)ccc31)[C@H](C(=O)Nc1nc3ccccc3s1)[C@H]1C(=O)O[C@H](c3ccccc3)[C@H](c3ccccc3)N1[C@@H]2c1ccc(O)cc1,0.0662 (inactive),0.219,0.4 (inactive),0.925 (inactive),-0.186 (inactive),1.47 (inactive),-0.335,1.01 (inactive),0.286 (inactive),0.785,0.638,-0.457,0.74,-0.227,-2.46,-3.17,-0.421 (inactive),-0.897,-0.897,-0.436 (inactive)
O=C1OCCC/C=C\[C@H]2OC34C=CCN(c5ccc6ccccc6c5)C(=O)[C@H]3N(CCO)C(=O)[C@@H]4C12 (stereo not given in full),-0.067 (inactive),0.0313,2.17 (inactive),0.476 (inactive),0.217 (inactive),0.532 (inactive),0.235,0.356 (inactive),-0.419 (inactive),1.81,0.451,1.91,-0.569,1.3,-0.205,-0.00127,-0.622 (inactive),-0.0898,1.03,-1.48 (inactive)
C=C(COC)C(=O)CC[C@@H](OC(C)=O)c1cccc(OCCO)c1,0.0328 (inactive),-0.152,4.13 (inactive),1.11 (inactive),0.864 (inactive),0.529 (inactive),-0.487,0.212 (inactive),-1.01 (inactive),-1.06,0.851,0.617,-0.4,-3.46,-0.496,-0.0521,-0.196 (inactive),0.0392,-0.274,0.387 (inactive)
COc1ccccc1CN1C(=O)c2ccccc2[C@](Cc2ccccc2I)(C(=O)O)[C@@H]1c1ccc(CO)cc1,1.03 (inactive),0.0366,5.55 (inactive),1.09 (inactive),-0.0546 (inactive),0.426 (inactive),-0.523,1.03 (inactive),0.616 (inactive),0.646,1.14,-1.03,0.235,-0.616,-1.7,-0.199,-0.205 (inactive),-0.151,-0.177,-0.17 (inactive)
CO[C@H]1O[C@H](CO)[C@@H](OC(=O)CCc2ccccc2)[C@@H]2OC(=O)[C@@H](Cc3ccccc3)C/C=C/C[C@H](Cc3ccccc3)C(=O)O[C@@H]12,0.453 (inactive),-0.0054,4.5 (inactive),0.829 (inactive),1.23 (inactive),0.546 (inactive),0.658,-4.56 (inactive),-0.97 (inactive),-2,1.7,0.271,0.514,-0.753,-0.711,0.358,0.669 (inactive),0.578,-0.946,1.2 (inactive)
COc1cc2c(cc1O)C(c1ccc(CN3CCCC3)cc1)N(Cc1cc3c(cc1Br)OCO3)CC2 (stereo not given),-2.4 (inactive),-0.138,3.92 (inactive),0.984 (inactive),0.782 (inactive),0.526 (inactive),0.0637,-3.51 (inactive),-2.64 (inactive),-3.57,-0.717,-0.564,-0.341,-3.17,0.173,1.21,0.144 (inactive),-0.398,-1.29,0.694 (inactive)
O=C1OCCC=C[C@H]2OC34C=CCN(Cn5nnc6ccccc65)C(=O)[C@H]3N(CCCO)C(=O)[C@@H]4C12 (stereo not given in full),1.24 (inactive),-0.321,0.502 (inactive),-1.23 (inactive),1.65 (inactive),-1.32 (inactive),0.601,0.813 (inactive),-0.341 (inactive),-1.35,0.213,1.03,-1.1,0.114,-1.04,-0.746,0.147 (inactive),0.057,0.251,-0.618 (inactive)
C=CCNC(=O)[C@@H]1[C@H]2C(=O)O[C@H](c3ccccc3)[C@H](c3ccccc3)N2[C@H](c2ccccc2OCCO)[C@@]12C(=O)Nc1ccc(C#CCC(C(=O)OC)C(=O)OC)cc12,-0.79 (inactive),0.666,4.93 (inactive),1.81 (inactive),0.622 (inactive),1.36 (inactive),-0.304,0.21 (inactive),0.161 (inactive),1.98,-0.423,-0.695,-0.852,-3.28,-4.17,-1.4,2.37 (inactive),-0.941,-1.96,-1.3 (inactive)
